FLuc inh = Firefly luciferase inhibition profiling of diverse chemical library using quantitative high-throughput screening | purified P. pyralis luciferase, luminescence, biochemical | 76,000 compounds, 2.5% hits | AID 1347043, 2019 | Potency, µM (highest dose often 115 µM), actives largely listed as inhibitors; note: nearly all actives have a fitted effect of over 65% in size
Target sequence (P08659 whole entry, looked up): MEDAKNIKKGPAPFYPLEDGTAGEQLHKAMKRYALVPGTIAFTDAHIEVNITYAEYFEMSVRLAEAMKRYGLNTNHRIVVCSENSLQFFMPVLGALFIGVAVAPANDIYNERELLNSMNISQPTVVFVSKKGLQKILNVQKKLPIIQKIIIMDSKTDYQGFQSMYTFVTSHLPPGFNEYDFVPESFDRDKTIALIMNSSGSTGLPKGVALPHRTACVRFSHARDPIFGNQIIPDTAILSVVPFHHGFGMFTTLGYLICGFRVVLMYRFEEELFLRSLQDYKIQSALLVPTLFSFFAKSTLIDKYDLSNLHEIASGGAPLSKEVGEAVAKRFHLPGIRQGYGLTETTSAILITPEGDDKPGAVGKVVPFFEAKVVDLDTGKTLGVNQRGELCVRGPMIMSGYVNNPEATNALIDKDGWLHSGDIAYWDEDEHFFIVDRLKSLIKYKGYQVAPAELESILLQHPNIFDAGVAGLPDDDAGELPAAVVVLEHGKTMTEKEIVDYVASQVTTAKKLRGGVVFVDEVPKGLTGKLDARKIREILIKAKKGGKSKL
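Purified 10nM P. pyralis luciferase with 10uM D-luciferin and 10uM ATP in 50mM Tris acetate pH 7.5, 10mM Mg acetate, 0.01% Tween-20, 0.05% BSA. qHTS titration; luminescence read by CCD imager.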
HEK293 tox = Cytotoxic Profiling in HEK 293 Cell Line of Diverse Libraries Using Quantitative High-Throughput Screening. HEK 293 viability, ATP luminescence (CellTiter-Glo), 48-72 h. Potency, µM (doses to about 115 µM), most hits filed as inhibitors. 94,000 compounds, 6.6% hits; note: nearly all actives have a fitted effect of over 60% in size
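250 HEK 293 cells/well; compound by pintool; incubated 48 or 72 hr at 37 degree Celsius; CellTiter-Glo added, 10 min RT, luminescence imaged.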
NPR1 antag = Natriuretic polypeptide receptor (hNpr1) antagonism - Primary qHTS. Atrial natriuretic peptide receptor 1 (Homo sapiens), P16066. HEK293 hNpr1 GloSensor cGMP, ANP-stimulated luminescence. Potency, µM (highest dose often 46.3 µM), actives largely listed as inhibitors. 76,000 compounds, 1.6% hits. AID 1347048, 2019; calls by dose curve; note: nearly all actives have a fitted effect of over 60% in size
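Compound pre-incubated 30 min at room temperature on GloSensor-loaded HEK293 cells stably carrying hNpr1 and the pGS-40F cGMP biosensor. Stimulation uses hNppA at 0.1 nM final; luminescence is taken at baseline and 20 min post-agonist.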
3T3 cytotox = Cytotoxic Profiling in NIH 3T3 Cell Line of Diverse Libraries Using Quantitative High-Throughput Screening | NIH 3T3 viability, CellTiter-Glo ATP luminescence, 48-72 h | Potency, µM (highest dose often 96.7 µM), hits mostly inhibitors | 94,000 compounds, 4.3% hits; note: nearly all actives have a fitted effect of over 55% in size
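Cytotoxicity was measured by CellTiter-Glo ATP luminescence after 48 or 72 h compound exposure at 37 °C. Mouse NIH 3T3 fibroblasts were seeded at 400 cells/well and dosed by 23 nL pin transfer.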
Of the large screens only hits and unclear results are named; the others gave an inactive call. Hits are enriched below; roughly 11% of the tested compounds scored in any of these assays. Unless noted, calls come from the whole dose curve; as a rule, active = well fitted curve in the direction sought with a large enough effect; inconclusive = small, poorly fitted or top-dose-only effect, or another doubt; inactive = no such curve, though single readings can be large; an effect the other way counts as inactive or inconclusive.

O=C(NCc1ccc(Cl)cc1)c1cc(-c2ccc(Cl)cc2Cl)c2nncn2n1	HEK293 tox inconclusive, 3T3 cytotox 35µM (no result: FLuc inh, NPR1 antag)
CCCn1cc2c3c(cccc31)CN(C(=O)c1cccc(C#N)c1)CC2	HEK293 tox inconclusive, 3T3 cytotox inconclusive
CS(=O)(=O)N1CCCN(C(=O)NCc2ccccc2)CCNC(=O)CC1c1ccccc1 (stereo not given)	none
CN1CC(=O)N(c2cccnc2)Cc2c1ncnc2N1CCCCC1	none
Cc1nn(-c2ccc(C(C)(C)C)cc2)c(C)c1[C@@H]1C=C[C@@H](NC(=O)NC(C)C)C1	FLuc inh 14µM, HEK293 tox 45µM, NPR1 antag inconclusive, 3T3 cytotox 45µM
O=C(Nc1ccc(Cl)cc1Cl)c1cnn2ncccc12	HEK293 tox inconclusive
CC(=O)Nc1cccc(OCc2nnc(C(=O)N3CCC[C@@H]3c3ccc(Br)cc3)n2Cc2ccccc2)c1	HEK293 tox 31.6µM, 3T3 cytotox 22.4µM
COc1ccc(CN2CC(c3nc(Cc4cccnc4)no3)C2)c(OC)c1	HEK293 tox inconclusive, NPR1 antag inconclusive, 3T3 cytotox 16µM
CCOC(=O)C1=CN(CC(=O)NC(C)c2ccccc2)S(=O)(=O)N=C1C (stereo not given)	HEK293 tox inconclusive
COc1ccc(NC(=O)C2(C)CCCc3cnc(Nc4ccccc4)nc32)cn1 (stereo not given)	HEK293 tox 89µM, 3T3 cytotox 79µM
CCC(=O)N1Cc2ccccc2CC2(CCCN(C)C2)C1 (stereo not given)	HEK293 tox 79.4µM, 3T3 cytotox inconclusive (no result: FLuc inh, NPR1 antag)
Cc1noc2c(NC3CCC(O)CC3)cc(-c3ccc(Cl)cc3)nc12 (stereo not given)	HEK293 tox 89.1µM, 3T3 cytotox 22.4µM
CC(=O)NC1(C)CCCN(Cc2cccc(-c3ccccc3)c2)C1 (stereo not given)	HEK293 tox inconclusive, 3T3 cytotox inconclusive
Cn1nc(C2CC2)cc1NC(=O)Cc1ccccc1	HEK293 tox inconclusive (no result: FLuc inh, NPR1 antag)
CCN1CC2(CCC1=O)CCN(C(=O)[C@@](C)(N)Cc1ccccc1)CC2	none
CCN(CC)C[C@H]1O[C@H](Cc2cc(-c3ccccc3)on2)CC[C@@H]1O	3T3 cytotox inconclusive
CNC(=O)CC1C(=O)NCCN1C(=O)c1cc(COc2ccccc2)[nH]n1 (stereo not given)	none
CC(c1cccs1)N(C)C(=O)Nc1ccc(Cl)cc1 (stereo not given)	FLuc inh 45µM, HEK293 tox inconclusive, 3T3 cytotox 79µM
Cc1ccc(NC(=O)Cn2ccn3nc(-c4ccccc4)c(CO)c3c2=O)cc1Cl	HEK293 tox inconclusive, 3T3 cytotox inconclusive
Cc1cc(Cn2cc3c4c(cccc42)[C@H](CC(C)C)N[C@H](C(=O)NCc2ccco2)C3)no1	HEK293 tox 40µM, 3T3 cytotox 28µM
Cn1c([C@H]2CCN(S(=O)(=O)c3cccc4cccnc34)C2)nc2ccccc21	HEK293 tox inconclusive, 3T3 cytotox inconclusive
Cc1cccc(-c2cccc(CN3CCC(NC(=O)c4ccc(C(F)(F)F)cc4)CC3)c2)c1	none (no result: FLuc inh, NPR1 antag)
Cc1cc(C(=O)N2CCCC(C(=O)Nc3cccc(-c4cc5ccccc5[nH]4)c3)C2)nn1C (stereo not given)	FLuc inh inconclusive, HEK293 tox 32µM, 3T3 cytotox inconclusive
CCOC(=O)C1=CN(CC(=O)Nc2cccc(Cl)c2)S(=O)(=O)N=C1C	HEK293 tox inconclusive, 3T3 cytotox inconclusive
O=C(N1CCC2(CC1)CC(Cc1nc(-c3cnccn3)no1)CCO2)C1(c2ccccc2)CC1 (stereo not given)	HEK293 tox inconclusive
O=C(c1ccc(Cl)cc1)N1CC2(CCN(Cc3ccc(Cl)cc3)CC2)Cc2ccccc21	HEK293 tox 40µM, 3T3 cytotox 35µM (no result: FLuc inh, NPR1 antag)
COc1ccc(NC(=O)c2ccc3c(c2)NC(C)(COc2ccc4[nH]ccc4c2)CO3)cn1 (stereo not given)	HEK293 tox inconclusive, 3T3 cytotox inconclusive
CCn1cc(S(=O)(=O)N2CCC3(CC2)CC(N2CCOCC2)CCO3)cn1 (stereo not given)	HEK293 tox inconclusive
CCC1=C(C(=O)OC)C(c2ccc(C)cc2C)N2C(CC(=O)N3CCCCC3C)=CSC2=N1 (stereo not given)	HEK293 tox inconclusive, 3T3 cytotox inconclusive
CC(C)c1noc(CC2CCN(C(=O)c3ccc4c(c3)OCO4)CC2)n1	HEK293 tox inconclusive, 3T3 cytotox inconclusive
COc1cccc(-c2ccc(C(=O)N3CCC(NC(=O)Nc4ccccc4F)CC3)cc2)c1	HEK293 tox 15.8µM, 3T3 cytotox inconclusive (no result: FLuc inh, NPR1 antag)
COc1ccc(Cl)cc1-c1ccc2c(c1)C(=O)N1C[C@@H](NS(=O)(=O)c3ccc(F)cc3)C[C@H]1C(=O)N2	HEK293 tox 35µM, 3T3 cytotox inconclusive
COc1cc(=O)n2c(c1C(=O)Nc1cccc(F)c1)CCCC2	none
CCOc1ccc(-c2cc3c(=O)n(CCNC(=O)c4ccc(OC)cc4)ccn3n2)cc1	none
COc1ccc(C(=O)Nc2cc(C3CCCC3)nn2C)cc1	HEK293 tox 100µM, 3T3 cytotox inconclusive (no result: FLuc inh, NPR1 antag)
O=C1OC[C@@H]2CCN(C3CCC3)Cc3ccc(F)cc3N12	none
OC(c1nc(Nc2ccc(Cl)cc2)n[nH]1)C1CC1 (stereo not given)	FLuc inh 22.4µM, HEK293 tox inconclusive, 3T3 cytotox inconclusive
COCCN1CC(CO)C2(CCN(C(=O)Cc3c(C)noc3C)CC2)C1 (stereo not given)	none
O=C(NCCCN1CCOCC1)c1ccc(-c2ccc(N3CCCCCC3)nc2)cc1	FLuc inh inconclusive, HEK293 tox 35µM, 3T3 cytotox inconclusive
Cc1ccc(NC(=O)N2C[C@@H](F)C[C@H]2C(=O)N2CCc3ccccc3C2)cc1Cl	HEK293 tox 28µM, 3T3 cytotox inconclusive
COc1ccc(Nc2ccnc(N3CCN(C(=O)c4ccccc4F)CC3)n2)cc1	HEK293 tox inconclusive, 3T3 cytotox 35µM (no result: FLuc inh, NPR1 antag)
O=C(c1ccoc1)N1CCCC(CN2CCCC2)CC1 (stereo not given)	none
Cc1cccc(-c2cccc(NC(=O)C3CCCN(C(=O)c4cccc(C)n4)C3)c2)c1 (stereo not given)	FLuc inh 25µM, HEK293 tox inconclusive, 3T3 cytotox inconclusive
Cc1ccccc1-n1nc(C)c([C@H]2C=C[C@@H](OC(=O)NC(C)C)C2)c1C	HEK293 tox inconclusive, 3T3 cytotox 25µM
Fc1cccc(-c2cnc(Nc3cnccn3)c3c2CCO3)c1	FLuc inh inconclusive, HEK293 tox 100µM, 3T3 cytotox inconclusive
COc1ccc(CN2CC(N(C)c3ccccc3C)C2)cc1	HEK293 tox inconclusive, 3T3 cytotox 79µM (no result: FLuc inh, NPR1 antag)
CO[C@H]1C(=O)N(C(C)C)[C@H]1C1CCN(Cc2cn[nH]c2-c2ccccc2)CC1	none (no result: FLuc inh, NPR1 antag)
CC(=O)Nc1ccccc1-c1c(C)nn2c1N(C(=O)Cc1cccc(Cl)c1)CCC2	3T3 cytotox inconclusive

Screening data: PubChem, National Center for Advancing Translational Sciences (NCATS)
